Measured values from PubChem BioAssay AID2685 (National Center for Advancing Translational Sciences (NCATS), 2010).
The campaign covered roughly 320,000 compounds. About 2,100 (0.66%) were called active. Roughly 53% stayed inconclusive and do not appear here. Calls come from the whole dose curve; as a rule, active = well fitted inhibition curve with a large enough effect in the signal ratio, with a control signal flat (not every such curve was filed as active); inconclusive = small, poorly fitted or top-dose-only effect, or effect the other way, or a change in a side signal; inactive = flat fitted curve, though single readings scatter; the % refers to the signal ratio. This excerpt belongs to a sample that is enriched for actives.

assay: qHTS Assay for Lipid Storage Modulators in Drosophila S3 Cells; settings: BODIPY lipid droplet fluorescence, 18-24 h, cells fed with added oleic acid; cell number change: measured here: cell count max response; series mostly up to 46.1 µM;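 for cell number change: cells counted by Cell Tracker Red CMTPX staining in the red channel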; for lipid storage change, negative = inhibition: % is set by controls: 0 for no effect and ±100 for the full control effect
Summary of the method: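 Drosophila S3 cells got compounds at several concentrations plus oleic acid (400 uM solution). Laser-scanning cytometry with 488 nm excitation read lipid droplets at 500-530 nm and cells at 575-640 nm. Percent activity was relative to 20 uM Triacsin C.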
Potency is the fitted concentration of half-maximal effect.

Row | SMILES | Potency | cell number change | outcome | lipid storage change, negative = inhibition
1 | O=C(NNC(=O)[C@H]1CC=CC[C@H]1C(=O)O)c1ccc(Cl)cc1Cl | inactive | 10.3% |  | 
2 | Cc1ccc(S(=O)(=O)N2CCOCC2)cc1NC(=O)COc1ccc2c(C)cc(=O)oc2c1 | inactive |  |  | 
3 | COc1ccc(C(c2sc3nc(C)nn3c2O)N2CCc3ccccc3C2)cc1 (stereo not drawn) | inactive |  |  | 
4 | Cc1ccc(Cl)c(OCCCCN(C)Cc2ccccc2)c1 | inactive | -11.3% |  | 
5 | COC(=O)C(C)N(C(=O)c1cccc(Cl)c1)c1c(C)cccc1C (stereo not drawn) | inactive |  |  | 
6 | CC(=C\C(=O)O)/C(=C/c1ccc(C)o1)C(=O)O | inactive | -12.8% |  | 
7 | CCN(CC)CCn1c(=N)n(CCOc2ccccc2)c2ccccc21 | inactive | -6.28% |  | 
8 | COc1ccc(N2C(=S)N=C(Nc3cccc(C)c3)C23CCCCC3)cc1 | inactive | -6.29% |  | 
9 | Cc1cnc(C(=O)OCc2c(C)cc(C(C)(C)C)cc2C)cn1 | inactive | 3.78% |  | 
10 | Cc1cc(C)cc(OCCNC(=O)c2ccc(Br)cc2)c1 | inactive | 5.31% |  | 
11 | O=C(C1CCN(S(=O)(=O)c2ccccc2F)CC1)N1CCN(Cc2ccc3c(c2)OCO3)CC1 | inactive | -10.8% |  | 
12 | O=C(c1ccc(Cl)cc1)c1ccc(CN2C(=O)c3ccccc3C2=O)o1 | inactive | 8.92% |  | 
13 | O=C(Nc1nc2c(Cl)cccc2s1)c1ccc([N+](=O)[O-])o1 | 11.6 µM (active) | -16.1% |  | 
14 | CC(C)(C)C(=O)COC(=O)c1cc(S(=O)(=O)N2CCCCC2)ccc1N1CCOCC1 |  | -8.75% |  | -21.4% [at 0.0737 µM] (inactive)
15 | Cc1ccc(-n2nc3c(c2NC(=O)C2CCCC2)CS(=O)(=O)C3)cc1 | inactive | -12.8% |  | 
16 | CC1(C)C(C=C(Cl)Cl)C1C(=O)N(Cc1ccc(Cl)cc1)C1CCS(=O)(=O)C1 (stereo not drawn) | 8.2 µM (active) | -12% |  | 
17 | CN1CCCC(OC(=O)c2cccc(S(=O)(=O)N3CCCCCC3)c2)C1 (stereo not drawn) | inactive | 5.11% |  | 
18 | COC(=O)c1cc(C)sc1NC(=O)CN1CCN(C(=O)c2ccco2)CC1 | 1.84 µM (active) | 3.78% |  | 
19 | Cc1ccc(OCC(=O)NNC(=S)NC(=O)c2ccc(Br)o2)c(C)c1 | inactive | 7.54% |  | 
20 | O=C(OCC(=O)N1CCN(c2ccccc2)CC1)c1ccco1 | 23.1 µM (active) | -17.5% |  | 

Row | SMILES | Potency | cell number change | outcome | lipid storage change, negative = inhibition
21 | CCSc1nnc(NC(=O)c2nc(S(=O)(=O)Cc3ccc(F)cc3)ncc2Cl)s1 | inactive | -9.14% |  | 
22 | CC(OC(=O)Cc1n[nH]c(=O)c2ccccc12)C(=O)Nc1ccc(F)cc1 (stereo not drawn) |  | -13.8% | inactive [at 0.0737 µM] | 
23 | CCOc1ccc(/C=C2\SC(=S)N(CCC(=O)Nc3ccc(C(=O)O)cc3)C2=O)cc1 | inactive | 8.29% |  | 
24 | O=C(C1CCN(c2nnc(-n3cccc3)s2)CC1)N1CCCCC1 | inactive |  |  | 
25 | CSc1sc(C(=O)OC(C)C)c2c1C(=O)CC(C)(C)C2 | inactive | -5.28% |  | 
26 | Cc1cccc(N2CCN(C(=O)c3ccc(CS(=O)Cc4ccc(Cl)cc4)o3)CC2)c1C (stereo not drawn) | inactive | -21% |  | 
27 | CCOc1ccc2nc(N3C(=O)/C(=C/c4ccccc4)NC3=S)sc2c1 | 9.2 µM (active) | -2.65% |  | 
28 | Cc1ccc(C2C(C#N)=C(N)N(c3ncn[nH]3)C3=C2C(=O)CC(C)(C)C3)cc1 (stereo not drawn) | inactive |  |  | 
29 | CC1CCC2(CC1)NC(=O)N(CC(=O)Nc1ccc3c(c1)CCC3)C2=O (stereo not drawn) | inactive | -0.637% |  | 
30 | O=C(CCN1C(=O)/C(=C/c2ccc(F)cc2)SC1=S)N[C@@H](CO)Cc1ccccc1 | 29.1 µM (active) | -1.15% |  | 
31 | CC(C)(C)c1[nH]ncc1[N+](=O)[O-] | inactive | -8.1% |  | 
32 | O=C(CCc1c[nH]c2ccccc12)N1CCCCCCC1 | inactive | -19.1% |  | 
33 | COc1cc(NC(=O)CCc2nnc3ccc(N4CCN(C)CC4)nn23)cc(OC)c1 | inactive | -14.7% |  | 
34 | COc1ccccc1NC(=O)C(C)NS(=O)(=O)c1ccc(F)cc1 (stereo not drawn) | inactive | 6.54% |  | 
35 | CC(=O)Nc1ccc(SCC(=O)c2c(N)n(Cc3ccccc3)c(=O)n(C)c2=O)cc1 | inactive | 14.5% |  | 
36 | CC(C)c1ccc(NC(=O)N2CCOCC2)cc1 | inactive | -1.06% |  | 
37 | O=S(=O)(c1ccc(F)cc1)N1CCCN(Cc2c(F)cccc2F)CC1 | inactive |  |  | 
38 | O=C(Cc1cccc(NC(=O)C2CCN(C(=O)CCc3ccccc3)CC2)c1)Nc1cccc(C(=O)N2CCCC2)c1 | inactive | -25.9% |  | 
39 | CCN(CC)c1ccc(NC(=S)NC(=O)C2CCC2)cc1 | 4.11 µM (active) | -16.8% |  | 
40 | COc1ccc(CC(=O)Nc2cc(S(=O)(=O)N3CCCCC3)ccc2C)cc1OC | inactive | -3.08% |  | 

Row | SMILES | Potency | cell number change | outcome | lipid storage change, negative = inhibition
41 | O=C1c2cccc3c(N4CCCCC4)ccc(c23)C(=O)N1c1ccccn1 | inactive | 12.6% |  | 
42 | COCCNC(=O)CSc1nnc(NC(=O)C2CC(=O)N(c3ccccc3OC)C2)s1 (stereo not drawn) | inactive | 3.03% |  | 
43 | COc1cccc(/C=C2\SC(=S)N(CCCC(=O)N3CCCCC3CCO)C2=O)c1 (stereo not drawn) | inactive |  |  | 
44 | O=C(CCCc1ccccc1)NCCc1ccccc1 | inactive | 1.1% |  | 
45 | CCOc1ccc(CCNC(=O)c2ccc3ccccc3n2)cc1OCC | 8.2 µM (active) | -6.07% |  | 
46 | C=C(C)Cn1c(SCC(=O)O)nnc1-c1ccc(C(C)(C)C)cc1 | 29.1 µM (active) | -3.69% |  | 
47 | CC(NC(=O)C1CCCCC1)c1ccc2c(c1)OCCO2 (stereo not drawn) | inactive |  |  | 
48 | COCCNC(=O)C12CC3CC(CC(Cl)(C3)C1)C2 | inactive | 18% |  | 
49 | CC1CN(S(=O)(=O)c2cccc(C(=O)Nc3ccccc3N3CCOCC3)c2)CC(C)O1 (stereo not drawn) | inactive | -20.3% |  | 
50 | C/C(CC(=O)Nc1ccc2c(c1)OCCO2)=N\NC(=O)c1ccccc1F | inactive | 8.06% |  | 
51 | CC1=C(C)CC(C(=O)NNC(=O)c2csc(C)c2C)C(C(=O)O)C1 (stereo not drawn) | inactive | -1.11% |  | 
52 | O=C(c1c[nH]c(C(=O)C(Cl)(Cl)Cl)c1)c1ccccc1F | inactive | -11.6% |  | 
53 | COc1cccc(NS(=O)(=O)c2ccc(-n3cccn3)cc2)c1 | 0.0517 µM (active) | -7.08% |  | 
54 | Cc1ccc(-n2nc3c(c2NC(=O)CC(C)C)CS(=O)C3)cc1 (stereo not drawn) | inactive | -3.89% |  | 
55 | O=C(NCCc1ccccc1)C1CCN(C(=O)Nc2ccccc2)CC1 | inactive | -33.1% |  | 
56 | COc1cc(C#N)ccc1OCC(=O)NCc1cccs1 | inactive |  |  | 
57 | COCCOC(=O)c1c(C)oc2ccc(OC(=O)c3ccc4c(c3)OCO4)cc12 | inactive |  |  | 
58 | C(=NC12CN3CN(CN(C3)C1)C2)c1ccc2c(c1)OCO2 | 25.9 µM (active) | -2.59% |  | 
59 | CC(=O)c1cccc(NC(=O)c2cc(C)no2)c1 | inactive | 5.99% |  | 
